Values joined by “and” are separate entries in the source; they are usually repeats but may differ in a detail not shown here. Equal entries are not always repeated. Inconclusive results are not listed. Where a structure was tested more than once in an assay, its records may differ in their call. Active and inactive are the calls of the source. Unless noted, calls come from the whole dose curve.
Assay: qHTS assay for small molecules that induce genotoxicity in human embryonic kidney cells expressing luciferase-tagged ATAD5 - cell viability (AID 651634); note: nearly all actives have a fitted effect of over 25% in size
Details: HEK293T ATAD5-luc cells viability, CellTiter-Fluor, 15.5 h; series mostly up to 83.3 µM; activity, negative = cytotoxicity: at the top concentration
Outline: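 After 15.5 hr incubation with compound at 37C, 5% CO2, HEK293T ATAD5-luciferase cells received CellTiter-Fluor reagent; fluorescence intensity was quantified following 30 min at 37C.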
% is set by controls: 0 for no effect and ±100 for the full control effect.

| Compound | activity, negative = cytotoxicity | Potency |
| --- | --- | --- |
| CC(C)=CCCC(C)CC(=O)O (stereo not given) | 11.1% (inactive) |  |
| NCCc1cnc[nH]1 | -18.9% (inactive) |  |
| C=C1CC[C@H]2C[C@@H]1C2(C)C | 15.1% (inactive) |  |
| CC(C)OC(=O)c1ccccc1 | 13.8% [at 95.3 µM] (inactive) |  |
| O=Cc1cccc([N+](=O)[O-])c1 | 12.8% (inactive) |  |
| CCOC(=O)Nc1ccc(NCc2ccc(F)cc2)nc1N |  | inactive |
| Cc1ccc(C#N)cc1 | 15.7% (inactive) |  |
| CCC=O | 8.55% [at 95.3 µM] (inactive) |  |
| CC/C=C\CC/C=C/CO | 11.9% (inactive) |  |
| COC(=O)CCSCCC(=O)OC | 17.4% (inactive) |  |
| OC1CCCCC1c1ccccc1 (stereo not given) | -21.9% (inactive) |  |
| CC(C)(O)C(=O)c1ccccc1 | 5.82% (inactive) |  |
| C[C@H](NC(CCc1ccccc1)C(=O)O)C(=O)N1CCC[C@H]1C(=O)O (stereo not given in full) | -9.03% (inactive) |  |
| Nc1c[n+](N2CCOCC2)no1 | -1.69% (inactive) |  |
| CCOc1ccc(C(=O)OCCN(CC)CC)cc1 | -6.5% (inactive) |  |
| Cc1nc2c([nH]1)c(=O)n(C)c(=O)n2Cc1ccco1 | 18.8% (inactive) |  |
| CC(=O)N(CC(O)CO)c1c(I)c(C(=O)NCCO)c(I)c(C(=O)NCC(O)CO)c1I (stereo not given) | -8.64% (inactive) |  |
| CCCC(=O)O[C@]1(C(=O)CO)CC[C@H]2[C@@H]3CCC4=CC(=O)CC[C@]4(C)[C@H]3[C@@H](O)C[C@@]21C | 5.57% (inactive) |  |
| NCCCNCCSP(=O)(O)O | 17.6% (inactive) |  |
| CC(C)(C)c1ccc(O)c(O)c1 |  | inactive |
| C=C(C)CS(=O)(=O)O | 7.29% (inactive) |  |
| CO/N=C(/C(=O)N[C@@H]1C(=O)N2C(C(=O)OCOC(=O)C(C)(C)C)=C(C)CS[C@H]12)c1csc(N)n1 | 12.1% (inactive) |  |
| CC(C)(c1ccc(O)cc1)c1ccc(O)cc1 |  | inactive |
| O=C1CCCN1C1CCCCC1 | 13.7% (inactive) |  |
| CC(C)NC(=O)NC(C)C | 10.7% (inactive) |  |
| CCOC(=O)CC(C)=O | 15.7% [at 95.3 µM] (inactive) |  |
| CN(C)CCCN1c2ccccc2CCc2ccc(Cl)cc21 |  | inactive |
| CC(C)(C)c1nnc(NS(=O)(=O)c2ccccc2)s1 | 10% (inactive) |  |
| O=C(O)CN(CCOCCOCCN(CC(=O)O)CC(=O)O)CC(=O)O | 5.05% (inactive) |  |

Assay: qHTS assay for small molecule disruptors of the mitochondrial membrane potential - cell viability (AID 720634);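 note: human HepG2 liver cancer cells; nearly all actives have a fitted effect of over 20% in size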
Details: HepG2 viability, ATP luminescence (CellTiter-Glo), 1 h; series mostly up to 83.2 µM; activity change, negative = cytotoxicity: at the top concentration
Outline: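 ATP-based luminescent viability readout (CellTiter-Glo, 30 min, room temperature) in HepG2 cells multiplexed with the m-MPI membrane potential dye; compound exposure lasted 1 hr at 37 C.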

| Compound | activity change, negative = cytotoxicity | Potency |
| --- | --- | --- |
| CC(C)=CCCC(C)CC(=O)O (stereo not given) | 5.75% (inactive) |  |
| NCCc1cnc[nH]1 | -13.9% (inactive) |  |
| CC(C)OC(=O)c1ccccc1 | -8.07% [at 95.3 µM] (inactive) |  |
| O=Cc1cccc([N+](=O)[O-])c1 | -2.4% (inactive) |  |
| CCOC(=O)Nc1ccc(NCc2ccc(F)cc2)nc1N |  | inactive |
| Cc1ccc(C#N)cc1 | -1.76% (inactive) |  |
| CCC=O | 8.37% [at 95.3 µM] (inactive) |  |
| CC/C=C\CC/C=C/CO | 2.63% (inactive) |  |
| COC(=O)CCSCCC(=O)OC | -12.9% (inactive) |  |
| FC1(F)C(F)(F)C(F)(F)C2(F)C(F)(F)C(F)(F)C(F)(F)C(F)(F)C2(F)C1(F)F (stereo not given) | 1.68% (inactive) |  |
| Cc1[nH]c(=O)c(C#N)cc1-c1ccc2nccn2c1 | 10.9% (inactive) |  |
| CCO/C([O-])=N/c1c[n+](N2CCOCC2)no1 | -3.41% [at 39.1 µM] (inactive) |  |
| OC1CCCCC1c1ccccc1 (stereo not given) | 4.81% (inactive) |  |
| COC(=O)C1=C(C)NC(C)=C(C(=O)OC)C1c1ccccc1[N+](=O)[O-] |  | inactive |
| C[C@H](NC(CCc1ccccc1)C(=O)O)C(=O)N1CCC[C@H]1C(=O)O (stereo not given in full) | 5.96% (inactive) |  |
| Nc1c[n+](N2CCOCC2)no1 | -10.5% (inactive) |  |
| CCOc1ccc(C(=O)OCCN(CC)CC)cc1 | 12.2% (inactive) |  |

| Compound | activity change, negative = cytotoxicity | Potency |
| --- | --- | --- |
| Cc1nc2c([nH]1)c(=O)n(C)c(=O)n2Cc1ccco1 | 10.3% (inactive) |  |
| CC(=O)N(CC(O)CO)c1c(I)c(C(=O)NCCO)c(I)c(C(=O)NCC(O)CO)c1I (stereo not given) | 11.8% (inactive) |  |
| CCCCCCCCCCCCCCCCC | 8.77% (inactive) |  |
| CO[C@]12C[C@@H](COC(=O)c3cncc(Br)c3)CN(C)[C@@H]1Cc1cn(C)c3cccc2c13 | 0.72% (inactive) |  |
| NCCCNCCSP(=O)(O)O | 0.727% (inactive) |  |
| CC(C)(C)c1ccc(O)c(O)c1 |  | inactive |
| C=C(C)CS(=O)(=O)O | 8.66% (inactive) |  |
| NC(CSCC(=O)O)C(=O)O (stereo not given) | -9.15% (inactive) |  |
| CO/N=C(/C(=O)N[C@@H]1C(=O)N2C(C(=O)OCOC(=O)C(C)(C)C)=C(C)CS[C@H]12)c1csc(N)n1 | -5.19% (inactive) |  |
| CC(C)(c1ccc(O)cc1)c1ccc(O)cc1 |  | inactive |
| CC(C)NC(=O)NC(C)C | 6.52% (inactive) |  |
| CCOC(=O)CC(C)=O | 9.64% [at 95.3 µM] (inactive) |  |
| CN(C)CCCN1c2ccccc2CCc2ccc(Cl)cc21 |  | inactive |
| CC(C)(C)c1nnc(NS(=O)(=O)c2ccccc2)s1 | 25.9% (inactive) |  |
| O=C(O)CN(CCOCCOCCN(CC(=O)O)CC(=O)O)CC(=O)O | 12.7% (inactive) |  |
| CCCCNC(=O)NCCCC | 10.1% (inactive) |  |

Assay: qHTS assay for small molecule disruptors of the mitochondrial membrane potential (AID 720635; active = well fitted inhibition curve with a large enough effect in the signal ratio in the repeat runs; the % refers to the signal ratio; note: potency is the fitted concentration of half-maximal effect)
Details: HepG2 mitochondrial membrane potential, Mito-MPS dye ratio; series mostly up to 83.2 µM; ratio activity, negative = MMP loss: at the top concentration
Outline: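 Mitochondrial membrane potential tracked with Mito-MPS dye, red aggregates (ex 540/em 590 nm) against green monomers (ex 490/em 535 nm). Compound treatment 1 hr at 37C, dye 30 min in HepG2.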

| Compound | ratio activity, negative = MMP loss | Potency |
| --- | --- | --- |
| CC(C)=CCCC(C)CC(=O)O (stereo not given) | 19.5% (inactive) |  |
| CCCCOCCOCCOCc1cc2c(cc1CCC)OCO2 |  | 55.1 µM (active) |
| CCOC(=O)Nc1ccc(NCc2ccc(F)cc2)nc1N | -18.7% (inactive) |  |
| COC(=O)CCSCCC(=O)OC | 16.1% (inactive) |  |
| FC1(F)C(F)(F)C(F)(F)C2(F)C(F)(F)C(F)(F)C(F)(F)C(F)(F)C2(F)C1(F)F (stereo not given) | -11.3% (inactive) |  |
| CC(C)(O)C(=O)c1ccccc1 | 14.3% (inactive) |  |
| COC(=O)C1=C(C)NC(C)=C(C(=O)OC)C1c1ccccc1[N+](=O)[O-] |  | inactive and 61.2 µM (active) |
| C[C@H](NC(CCc1ccccc1)C(=O)O)C(=O)N1CCC[C@H]1C(=O)O (stereo not given in full) | 1.04% (inactive) |  |
| Nc1c[n+](N2CCOCC2)no1 | -14.5% (inactive) |  |
| O=c1cc(-c2ccccc2)oc2ccccc12 |  | 48.6 µM (active) and 15.4 µM (active) |
| Cc1nc2c([nH]1)c(=O)n(C)c(=O)n2Cc1ccco1 | -4.02% (inactive) |  |
| CC(=O)N(CC(O)CO)c1c(I)c(C(=O)NCCO)c(I)c(C(=O)NCC(O)CO)c1I (stereo not given) | -18.3% (inactive) |  |
| CCCCCCCCCCCCCCCCC | 20.9% (inactive) |  |
| CO[C@]12C[C@@H](COC(=O)c3cncc(Br)c3)CN(C)[C@@H]1Cc1cn(C)c3cccc2c13 | 11.5% (inactive) |  |
| NCCCNCCSP(=O)(O)O | 6.37% (inactive) |  |
| CC(=O)OC/C=C(\C)CC/C=C(\C)CCC=C(C)C | 12.3% (inactive) |  |
| CC(C)(C)c1ccc(O)c(O)c1 |  | 15.9 µM (active) and 13.7 µM (active) |
| CC(C)(c1ccc(O)cc1)c1ccc(O)cc1 |  | 6.78 µM (active) and 5.54 µM (active) |

From PubChem BioAssay (Tox21)
